In PubChem BioAssay AID1839 (Johns Hopkins Ion Channel Center, 2009):
Screen size: about 2,400 compounds; about 220 (9.2%) were called active. This excerpt belongs to a sample that is enriched for actives. Unmarked numbers belong to inactive results.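 How the source made its calls: active means signal change above the mean of dofetilide-free buffer controls plus 3 SD, so a positive margin; inactive means the rest.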

Experiment: thallium signal changes without hERG – cell-based, CHO-K1 parental line, FluxOR thallium flux, counter-screen for hERG block protection project, confirmation (AID 1839);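 further: compounds applied alone with no dofetilide to cells lacking hERG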
Details: CHO-K1 parental cells, FluxOR thallium flux fluorescence; at 10 µM
For `CC/C(=C\C=C\[C@@H]1C=C[C@@H]2CCC[C@H]2[C@@H]1C(=O)c1ccc[nH]1)[C@@H]1O[C@@H]([C@@H](C)C(=O)O)CC[C@@H]1C`, the signal change vs control minus 3*SD hit threshold (margin above threshold, higher = more increase) was 83% (active).
`CCCCN1C(=O)/C(=C/c2ccc(N3CCCCCC3)cc2)C(=O)NC1=S` showed a signal change vs control minus 3*SD hit threshold (margin above threshold, higher = more increase) of -36%.
For `Cc1ccc(/C=C2\C(=O)NC(=S)N(c3ccc(F)cc3)C2=O)s1`, the signal change vs control minus 3*SD hit threshold (margin above threshold, higher = more increase) was -30.1%.
Work on `CN1C(=O)/C(=C/c2ccc(Cl)s2)C(=O)NC1=S` yielded a signal change vs control minus 3*SD hit threshold (margin above threshold, higher = more increase) of -29.5%.
`O=c1c2cc(Br)ccc2[nH]c(=S)n1-c1ccccc1` showed a signal change vs control minus 3*SD hit threshold (margin above threshold, higher = more increase) of -20.2%.
